Bioassay records deposited in PubChem by Broad Institute.
Only a selection was taken, and hits are over-represented in it overall.
STK33 inh: blocks human STK33 kinase activity; ADP-Glo luminescence, MBP substrate; inhibition, % at 12.5 µM; 27,000 tested, 0.44% active; AID 2322; in the data active = inhibition above about 20%
PD-1 reversal: reversal of PD-1 mediated T-cell inhibition; primary human CD4 T cells, PD-L1 beads, CellTiter-Glo 96 h; activation, % (concentration not given with the values); 29,000 tested, under 10 active; AID 2316; call rule not given here
Each line names hits and unclear results; the compound was inactive in the other large screens.

COC(=O)[C@@]1(O)C[C@@H]2O[C@@]1(C)n1c3ccccc3c3c4c(c5c6ccccc6n2c5c31)C(=O)NC4	STK33 inh 107.6
N#CC(C#N)=Cc1ccc(O)c(O)c1	none
O=C1NC(=O)C(=C/C=C/c2ccccc2)C(=O)N1	none (no result: STK33 inh)
O=C1NC(=O)C(CCc2ccncc2)(CCc2ccncc2)C(=O)N1c1ccccc1F	none
COc1ccc(CN2CCN(CCO)CC2)c(OC)c1C	none (no result: PD-1 reversal)
C[C@@H]1O[C@@H](O[C@H]2[C@H](O)[C@@H](O)[C@H](O[C@@H]3C=C4CC[C@@H]5C(CC[C@]6(C)[C@@H](c7ccc(=O)oc7)CC[C@]56O)[C@@]4(C)CC3)O[C@@H]2CO)[C@H](O)[C@H](O)[C@H]1O (stereo not given in full)	none
c1ccc2c(c1)cc1ccc3cccc4ccc2c1c34	none (no result: PD-1 reversal)
COC1CC(OC2C(C)OC(OC3C(C)OC(OC4C(C)OC(O[C@H]5CC[C@@]6(C)C(=CC[C@]7(O)C6CC(OC(=O)c6ccccc6)[C@@]6(C)[C@]7(O)CC[C@@]6(O)C(C)=O)C5)CC4OC)CC3OC)CC2OC)OC(C)C1O (stereo not given in full)	none
CO[C@H]1[C@H](O)[C@H](O[C@H]2CC[C@]3(C)C4CC[C@]5(C)[C@H](C6=CC(=O)OC6)CC[C@]5(O)C4CC[C@@H]3C2)O[C@@H](C)[C@@H]1O[C@@H]1O[C@H](CO[C@@H]2O[C@H](CO)[C@@H](O)[C@H](O)[C@H]2O)[C@@H](O)[C@H](O)[C@H]1O (stereo not given in full)	none
COc1ccc2c(c1)/C(=C/c1cnc[nH]1)C(=O)N2	STK33 inh 79.1
N#C/C(=C\c1ccc(O)cc1)C(=O)O	STK33 inh 27.1 (no result: PD-1 reversal)
CC[C@@H]1/C=C\C=C\C[C@H](C)C(O)[C@](C)(O)C(=O)[C@H](C)C(O)[C@H](C)C(=O)[C@H](C)[C@@H](O)[C@H](C)/C=C/C(=O)O[C@H]2[C@@H](C)[C@@H](CC1)O[C@@]1(CC[C@@H](C)[C@@H](C[C@H](C)O)O1)[C@@H]2C (stereo not given in full)	none
O=C1c2ccccc2-c2cccc3cccc1c23	STK33 inh 75.5 (no result: PD-1 reversal)
C/C1=C/C(=O)O[C@@H]2C[C@@H](CC[C@H](C)/C=C\CC1)O[C@@](O)([C@@H]1CSC(=O)N1)C2	none (no result: PD-1 reversal)
Cc1cc(O)cc2oc(=O)c3c(O)cc(O)cc3c12	STK33 inh 74.1
